Shiga inhibitor: inhibitors of Shiga toxin in Vero cells; Vero cells, Shiga toxin protein synthesis inhibition reporter; inhibition, % at 38.7 µM; 290,000 compounds, 9.2% hits; AID 2315; in the data active = inhibition mostly above about 28%, no sharp cut-off; inactive = mostly below about 43%; note: 0% is about no effect
LmPK inhibitor: blocks Leishmania mexicana pyruvate kinase activity. purified LmPK, Kinase-Glo ATP luminescence, 1 h. Potency, µM (highest dose often 57.5 µM), without a hit: top-dose activity change, negative = inhibition, hits mostly inhibitors. 290,000 compounds, 0.37% hits. AID 1721; note: potency is the fitted concentration of half-maximal effect; % is set by controls: 0 for no effect and ±100 for the full control effect
Target sequence (Q27686 whole entry, looked up): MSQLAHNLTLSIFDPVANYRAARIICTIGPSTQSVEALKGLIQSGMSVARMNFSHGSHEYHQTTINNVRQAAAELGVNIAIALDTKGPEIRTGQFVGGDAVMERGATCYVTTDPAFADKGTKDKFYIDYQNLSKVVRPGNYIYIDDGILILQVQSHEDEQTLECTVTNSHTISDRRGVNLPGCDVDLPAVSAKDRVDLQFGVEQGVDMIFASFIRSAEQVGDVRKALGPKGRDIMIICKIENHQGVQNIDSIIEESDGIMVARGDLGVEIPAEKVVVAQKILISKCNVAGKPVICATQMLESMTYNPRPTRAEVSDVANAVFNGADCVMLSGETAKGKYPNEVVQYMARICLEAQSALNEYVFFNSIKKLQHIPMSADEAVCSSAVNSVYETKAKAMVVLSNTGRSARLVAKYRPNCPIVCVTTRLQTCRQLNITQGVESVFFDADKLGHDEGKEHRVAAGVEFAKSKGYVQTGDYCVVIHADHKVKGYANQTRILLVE
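Pyruvate kinase activity monitored as ATP production (luciferase luminescence). Conditions: 0.1 nM enzyme, 0.5 mM PEP, 0.1 mM ADP, 1 h, RT; normalized against uninhibited and no-enzyme wells.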
SARS PLpro yeast: SARS-CoV PLP inhibition in yeast. S. cerevisiae expressing SARS-CoV PLpro, growth rescue. Potency, µM (highest dose often 32.9 µM), for inactives: at the top dose activity, positive = growth rescue, actives largely listed as activators. 330,000 compounds, 0.19% hits; calls by dose curve; note: potency is the fitted concentration of half-maximal effect; 0% is about no effect; nearly all actives have a fitted effect of over 55% in size
Tb PYK inh: T. brucei pyruvate kinase inhibition; 410,000 compounds, 0.12% hits; TbPYK enzyme, Kinase-Glo Plus ATP luminescence, 45 min; Q57TT1; Potency, µM (doses to about 76.8 µM), without a hit: at the top dose activity, negative = inhibition, most hits filed as inhibitors; note: potency is the fitted concentration of half-maximal effect; % is set by controls: 0 for no effect and ±100 for the full control effect; nearly all actives have a fitted effect of over 50% in size
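ADP (130 uM final) triggers the TbPYK reaction after compound addition; incubation is 45 min at room temperature. Kinase-Glo Plus is then added and luminescence imaged. Normalized data are fitted to concentration-effect curves.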
Cycloheximide cs: counter-screen for Shiga toxin inhibitors: cycloheximide protein synthesis inhibition; max response, %; 300,000 compounds, 12% hits; cell reporter, cycloheximide protein synthesis inhibition counterscreen; in the data active = max response mostly above about 13%, no sharp cut-off; inactive = mostly below about 14%; note: read at 38.3 µM for the half of the compounds with a filed dose; 0% is about no effect
NS1 inh: inhibitors of influenza NS1 protein function | Potency, µM (doses to about 46.1 µM), without a hit: at the highest dose activity, positive = more growth | 270,000 compounds, 0.4% hits | AID 2326; calls by dose curve; note: potency is the fitted concentration of half-maximal effect; actives are rising curves; nearly all actives have a fitted effect of over 50% in size
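In this qHTS, NS1 from influenza A is expressed in budding yeast, where it slows growth. Cells are switched from glucose to 2% galactose medium (pH 6.0, -URA), treated with compound, and growth recovery is read at OD600.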
* = called active by the depositor; u = inconclusive; x = no result shown; [ ] = another dose, or the depositor's remark. The entries come from a sample that favours hits as a whole. Unless noted, calls come from the whole dose curve; as a rule, active = well fitted curve in the direction sought with a large enough effect; inconclusive = small, poorly fitted or top-dose-only effect, or another doubt; inactive = no such curve, though single readings can be large; an effect the other way counts as inactive or inconclusive.

SMILES | Shiga inhibitor | LmPK inhibitor | SARS PLpro yeast | Tb PYK inh | Cycloheximide cs | NS1 inh
N#Cc1c(C#N)c(-c2ccccc2)n(-c2ccc(C(=O)O)cc2)c1N | 2 | 4% | 3% | -7% | -3 | 12%
Cc1ccc(C)n1-c1nnc(N2CCCC(C(=O)Nc3ccc(C(C)C)cc3)C2)s1 (centres undefined) | x | x | x | 1% | x | x
CN(C)S(=O)(=O)Oc1cccc(C(=O)Nc2ccc([N+](=O)[O-])cc2)c1 | 79* | 9% | 2% | -2% | 50* | x
NC(=O)c1ccc(NC(=O)C2COc3ccccc3O2)cc1 (centres undefined) | -2 | 0% | 7% | -7% | -2 | u
O=C1c2ccccc2C(=O)N1Cc1nc(-c2ccccn2)no1 | 47* | 1% | x | -2% | 46* | -3%
COC(=O)c1ccccc1-c1ccc(/C=N/NC(N)=O)o1 | 9 | -4% | 2% | 3% | 0 | 4%
CC(=O)c1cccc(Nc2nc(-c3ccccc3)cs2)c1 | 107* | -2% | -1% | -13% | 33* | 6%
CCOC(=O)c1csc(Nc2nc3ccc(F)cc3s2)n1 | 23* | 5% | -14% | 5% | 20* | -22%
COc1ccc(/C=C\C(=O)Oc2cccc(/C=N/NC(=O)Cc3ccc(OC)c(OC)c3)c2)cc1 | 46* | 2% | -11% | 4% | 65* | 3%
O=C(NCCc1ccc(Cl)cc1)c1ccc(=O)[nH]c1 | -2 | 5% | 2% | 2% | 8 | 18%
Fc1ccc(-c2nc(-c3cnccn3)no2)c(Cl)c1 | 83* | u | -1% | -13% | 40* | -5%
CCOC(=O)Cn1c(=O)n(C2CCCCC2)c2nc(-c3ccccc3Cl)nc(C(N)=O)c21 | x | x | x | -2% | x | x
C=CCn1c(C)cc(C(=O)CSc2nc3ccccc3c(=O)[nH]2)c1C | 90* | -1% | -9% | -28% | 63* | -12%
COc1ccc(NC(=O)/C=C/C(=O)O)cc1Cl | 5 | -2% | -22% | -3% | -5 | 8%
O=C(C1CC1)N1CCN(c2nc3c(Cl)cccc3s2)CC1 | x | x | x | -1% | x | x
CCC(=O)NNc1nc2c(C)c(C)ccc2s1 | -3 | 0% | -1% | -11% | 11 | x
COc1ccc2[nH]cc(C(=O)CN3CCC(C)CC3)c2c1 | 76* | 2% | 1% | -9% | 35* | -6%
Cc1ccc(-c2nnn(CC(=O)N3CCCCC3)n2)cc1 | x | 7% | 0% | 0% | 19* | -9%
O=C(Nc1cccc(F)c1)Nc1ccc2c(c1)C(=O)OC2 | 34 | 2% | 0% | -5% | 8 | u
Cc1cc(S(=O)(=O)n2ccnc2C(C)C)cc([N+](=O)[O-])c1C | x | x | x | -1% | x | x
CCc1ccc(OCC(=O)Nc2ccc3[nH]ncc3c2)cc1 | 3 | 7% | 0% | -3% | -2 | 12%
COc1ccc(/C=C/C(=O)NC2CCCCC2C)cc1 (centres undefined) | x | 3% | 1% | -3% | 12 | -23%
O=C(Nc1ccc(Cl)cc1)N1CCOCC1 | x | -2% | 0% | -1% | 14* | -13%
COc1ccccc1CNC(=O)C1CC(c2ccccc2F)=NO1 (centres undefined) | 44* | -4% | -3% | 0% | 18* | -34%
COc1ccc(-c2cc(C(=O)Nc3ccccc3F)on2)cc1 | 80* | -5% | -3% | -2% | 33* | x
SMILES | Shiga inhibitor | LmPK inhibitor | SARS PLpro yeast | Tb PYK inh | Cycloheximide cs | NS1 inh
COc1ccc(Cn2c(C3CC3)nc3ccc(NC(=O)c4cccnc4)cc3c2=O)cc1 | 54* | -7% | -1% | -2% | 22* | 3%
Cc1ccc(OS(=O)(=O)c2ccccc2)c(/C=N/N=C2\NC(=O)C(C)S2)c1 (centres undefined) | 26 | -2% | -12% | -12% | 12* | -3%
O=C1C2C3c4ccccc4C(c4ccccc43)C2C(=O)N1c1nc(-c2ccccc2)cs1 (centres undefined) | -15 | 7% | -2% | 1% | -2 | 9%
Cc1ccc(NC(=O)C(C)Sc2nc(-c3ccccc3)c(C#N)c(=O)[nH]2)c(C)c1 (centres undefined) | x | x | x | 0% | x | x
Cn1cc(C(=O)N2CCCC(Nc3ccc(F)cc3)C2)c2ccccc21 (centres undefined) | -5 | -15% | -5% | -3% | -3 | -3%
CCc1cccc(NC(=O)CSC2=NS(=O)(=O)c3ccccc32)c1 | -8 | 16µM* | -8% | u | -3 | -48%
C[C@H](CO)N1C[C@H](C)[C@@H](CN(C)Cc2ccccc2)Oc2c(NS(=O)(=O)c3ccccc3)cccc2C1=O | x | x | -16% | 5% | x | x
CC(=O)Nc1ccc(S(=O)(=O)N2CCc3nc(COc4ccccc4)c4c(c3C2)CO[C@@H](C)C4)cc1 | x | -5%[11.5 µM] | x | x | x | x
Cc1ccc2nc(-c3ccc(N4C(=O)CC(N5CCC(C(N)=O)CC5)C4=O)cc3)sc2c1 (centres undefined) | 33 | -3% | -85% | x | 26* | -5%
COc1cc(SC)ccc1C(=O)NCC1CCCO1 (centres undefined) | 74 | -1% | 1% | 1% | 24* | 0%
O=C(Nc1ccc2c(c1)OCO2)N1CCN(S(=O)(=O)c2ccc(Cl)cc2)CC1 | -13 | -9% | -2% | 3% | -3 | -39%
Cc1cc(-c2cc(N)n(-c3ccccc3)n2)c(C)n1C1CCCC1 | 40* | 0% | 1% | -7% | 36* | 9%
O=C(N/N=C/c1cccnc1)c1cccc(NC(=O)c2ccc(Cl)cc2)c1 | 20 | -3% | 3% | 3% | 3 | -13%
Cc1c(C(=O)NCc2cccnc2)sc2nc(-c3ccc(F)cc3)cn12 | 45* | 4% | -13% | -14% | 30* | -54%
O=C(/C=C/c1nc2ccccc2s1)N1CCCCCC1 | 53* | -2% | -1% | 3% | 35* | x
CN(C)c1ncnc2sc(-c3ccccc3)cc12 | 40 | 3% | -5% | 0% | 16* | -43%
Cc1ccc(-n2c(=O)c3cccnc3n2CC(=O)NCc2ccc(Cl)cc2)cc1 | x | x | x | -6% | x | x
Cc1[nH]c(=O)[nH]c(=O)c1/C=N/NC(=O)CCNC(=O)OC(C)(C)C | -6 | -8% | 3% | 2% | 18* | 3%
Cc1cccc(NC(=O)c2c(C)nn(-c3ccccc3)c2Cl)c1 | 113* | 0% | 12% | -13% | 47* | -9%
Nc1c(C(=O)N2CCCC2)sc2nc3c(cc12)CCCCCC3 | 103* | 2% | -2% | 1% | 44* | x
COc1ccccc1C(=O)N1CCN(C(=O)[C@H]2O[C@@H](n3ccc(=O)[nH]c3=O)[C@H](O)[C@@H]2O)CC1 | x | x | x | -11% | x | x
Cc1ccc(NC(=O)CS(=O)CC(=O)Nc2ccccc2-c2ccc(C)o2)cc1 (centres undefined) | -7 | 3% | -2% | -2% | 0 | -17%
CNc1ncc(C(=O)c2ccc(Cl)c(Cl)c2)s1 | 94* | -4% | -16% | 4% | 38* | -42%
CC(Cc1cccs1)NC(=O)Nc1ccc(F)cc1 (centres undefined) | 48 | 8% | 5% | 6% | 50* | -49%
O=C(COC(=O)c1cccs1)NCC1CCCCC1 | 23 | -6% | -7% | -1% | 20* | x
SMILES | Shiga inhibitor | LmPK inhibitor | SARS PLpro yeast | Tb PYK inh | Cycloheximide cs | NS1 inh
COc1ccccc1N(/N=C1\Sc2ccccc2C1=O)C(C)=O | 60* | -3% | 1% | 4% | 24* | 5%
Cc1c(C(=O)NCCN2CCCC(O)C2)oc2c(F)cccc12 (centres undefined) | 10 | -4% | -4% | 3% | -4 | 7%
CN(CCN1CCOCC1)Cc1nc(-c2cccs2)no1 | 15 | 6% | 0% | 2% | 3 | 1%
O=c1ccc2c(OCCCCc3ccccc3)c3ccoc3cc2o1 | x | x | x | x | x | -15%
NC(=O)CC[C@H](NC(=O)c1ccc(Cl)cc1)C(=O)NNC(=O)COc1cccc(Br)c1 | x | x | 1% | 1% | x | x
CC(=O)c1ccc(NC(=O)c2ccn[nH]2)cc1 | 65* | u | -11% | -26% | 35* | -1%
